This passage reports outcome and AC50 results from PubChem BioAssay (EPA / NIEHS).

Assay [1] in a line: ATG_XTT_Cytotoxicity: Cytotoxicity Assessment in the Attagene TRANS-FACTORIAL HepG2 Assay (AID 2283584). Summed up:
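24 h chemical exposure of reporter-transfected HepG2; XTT signal loss vs DMSO indicates cytotoxicity.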

The nature of assay [2]: TOX21_p53_BLA_p2_viability: Viability Assessment in the Tox21 HCT-116 p53 Agonism Beta-lactamase Assay, Phase 2 (AID 2283591).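 Further: compound exposure lasted 16 h at 37 °C; actives lower the ATP signal meaning cytotoxicity.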 An outline of the steps: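 HCT116 p53-bla cells, 4000/well, dosed after 5 h plating (217-fold dilution of DMSO stocks) and incubated 16 h at 37C. Viability taken as cellular ATP by CellTiter-Glo luminescence after 30 min RT; signal loss marks cytotoxicity.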

Assay [3] has as its target Cellular tumor antigen p53 (Homo sapiens) (UniProt P04637). The assay is described as follows: TOX21_p53_BLA_p2_ratio: Tox21 HCT-116 p53 Agonism Beta-lactamase Assay, Ratio, Phase 2 (AID 2283592). Summed up: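 DMSO-normalized, positive-direction endpoint derived from the 460 nm/530 nm FRET ratio in HCT116 p53 beta-lactamase reporter cells exposed 16 h at 37C and loaded with CCF4-AM for 2 h.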

A short description of assay [4]: TOX21_p53_BLA_p3_viability: Viability Assessment in the Tox21 HCT-116 p53 Agonism Beta-lactamase Assay, Phase 3 (AID 2283593).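 Further: cells exposed to compound for 16 h before reading.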 Summed up: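 HCT116 cells, 4000/well, dosed 5 h after plating by pin transfer (217-fold dilution from DMSO stock) and incubated 16 h at 37C, 5% CO2. Viability read as ATP luminescence with CellTiter-Glo after 30 min at room temperature.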

For assay [5], the target named is Cellular tumor antigen p53 (Homo sapiens) (UniProt P04637). Description: TOX21_p53_BLA_p3_ratio: Tox21 HCT-116 p53 Agonism Beta-lactamase Assay, Ratio, Phase 3 (AID 2283596). An outline of the steps: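 Cells were seeded at 4000/well, rested 5 h at 37C, then dosed with DMSO compound solutions (217-fold dilution) for 16 h. CCF4-AM substrate was loaded for 2 h at room temperature, and the 460/530 nm emission ratio was fitted for gain of signal versus DMSO.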

Assay [6] is described as follows: TOX21_p53_BLA_p4_viability: Viability Assessment in the Tox21 HCT-116 p53 Agonism Beta-lactamase Assay, Phase 4 (AID 2283597).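 Further: hits lower the luminescence signal meaning cytotoxicity.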 Summed up: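 In this multiplexed secondary endpoint, HCT116 cells (4000 per well, compound at 5 h, 16 h treatment) received CellTiter-Glo after the beta-lactamase read. Luminescence after 30 min RT reflects ATP, and falling signal marks cytotoxicity.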

In assay [7] the target is Cellular tumor antigen p53 (Homo sapiens) (UniProt P04637). The assay is described as follows: TOX21_p53_BLA_p5_ratio: Tox21 HCT-116 p53 Agonism Beta-lactamase Assay, Ratio, Phase 5 (AID 2283599). An outline of the steps: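 HCT-116 p53-bla cells (4000/well) plated 5 h, dosed with compound (217-fold DMSO dilution) for 16 h at 37 C; CCF4-AM substrate 2 h at room temperature. Activity is the 460/530 nm emission ratio (405 nm excitation), fitted in gain-of-signal direction versus DMSO.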

A short description of assay [8]: TOX21_p53_BLA_p5_viability: Viability Assessment in the Tox21 HCT-116 p53 Agonism Beta-lactamase Assay, Phase 5 (AID 2283600). An outline of the steps:
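Here cell health was gauged by ATP levels in wells holding 4000 cells, each treated 16 h with DMSO-delivered compounds at 217-fold dilution; reduced luminescence marked toxicity.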

In assay [9] the target is Cellular tumor antigen p53 (Homo sapiens) (UniProt P04637). Description: TOX21_p53_BLA_p4_ratio: Tox21 HCT-116 p53 Agonism Beta-lactamase Assay, Ratio, Phase 4 (AID 2283601). An outline of the steps:
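HCT-116 p53 beta-lactamase reporter cells (4000/well) preincubated 5 h, then compound (217-fold dilution of DMSO stock) for 16 h at 37C. CCF4-AM substrate added 2 h at room temperature; 460/530 nm emission ratio fitted upward versus DMSO.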

Read-out in assay [10]: Thyroid Hormone Responsive (THRSP), THRSP (gene 7069)
The assay is described as follows: LTEA_HepaRG_THRSP: Life Technologies and Expression Analysis (LTEA) Assay for Thyroid Hormone Responsive (THRSP) using HepaRG (AID 2283536; active means hit-call score of the fitted dose curve at least 0.9, where 1 is the maximum; inactive means score below 0.9). To be noted: mRNA level, 48 h; actives raise or lower the signal. An outline of the steps:
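qRT-PCR read-out (Fluidigm TaqMan), housekeeping-normalized (ACTB/GAPDH/POLR2A). HepaRG, 48 h chemical exposure, 8-pt half-log series from 100 uM in 0.5% DMSO, duplicates. Bidirectional curve fit vs 0.5% DMSO baseline.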

Read-out in assay [11]: Cellular tumor antigen p53 (Homo sapiens) (UniProt P04637)
The assay is described as follows: LTEA_HepaRG_TP53: Life Technologies and Expression Analysis (LTEA) Assay for Tumor Protein P53 (TP53) using HepaRG (AID 2283537; active means hit-call score of the fitted dose curve at least 0.9, where 1 is the maximum; inactive means score below 0.9). To be noted: mRNA level, 48 h; actives raise or lower the signal. Summed up: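 Read-out is TP53 transcript level by microfluidic qRT-PCR, normalised to three housekeeping genes and fitted bidirectionally against DMSO. Human HepaRG cells received compounds for 48 h, highest concentration 100 uM.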

Read-out in assay [12]: UDP glucuronosyltransferase (UGT1A1), UGT1A1 (gene 54658)
The assay is described as follows: LTEA_HepaRG_UGT1A1: Life Technologies and Expression Analysis (LTEA) Assay for UDP glucuronosyltransferase (UGT1A1) using HepaRG (AID 2283538; active means hit-call score of the fitted dose curve at least 0.9, where 1 is the maximum; inactive means score below 0.9). The following applies: mRNA level, 48 h; actives raise or lower the signal. Summed up: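 UGT1A1 transcript level, measured by qRT-PCR with three housekeeping genes for normalization, after 48 h treatment of human HepaRG cells (0.5% DMSO, duplicates, up to 100 uM, half-log steps, 8 points). Curves fit both directions against DMSO baseline.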

Read-out in assay [13]: X-box binding protein 1 (XBP1), XBP1 (gene 7494)
The assay is described as follows: LTEA_HepaRG_XBP1: Life Technologies and Expression Analysis (LTEA) Assay for X-box binding protein 1 (XBP1) using HepaRG (AID 2283540; active means hit-call score of the fitted dose curve at least 0.9, where 1 is the maximum; inactive means score below 0.9). To be noted: mRNA level, 48 h; actives raise or lower the signal. An outline of the steps: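 Eight concentrations (half-log, highest 100 uM, 0.5% DMSO) tested in duplicate on HepaRG cells over 48 h in serum-free induction medium; qRT-PCR of XBP1 normalised to ACTB, GAPDH, POLR2A.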

Assay [14] in a line: LTEA_HepaRG_LDH_cytotoxicity: Cytotoxicity Assessment in the Life Technologies and Expression Analysis (LTEA) Assay (AID 2283563).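 On AC50: LDH activity released into spent culture medium as a marker of cell death.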 An outline of the steps: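 Spent-medium LDH after 48 h chemical exposure of HepaRG cells in serum-free induction medium; eight concentrations, half-log dilutions from 100 uM, duplicate wells, fitted upward relative to 0.5% DMSO.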
Assay [15] in a line: Tanguay_ZF_120hpf_MORT_legacy: (Legacy) Oregon State University Tanguay Lab 120 Hour Post-fertilization zebrafish Assay for Mortality (AID 2283633). Summed up: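 Single dechorionated Tropical 5D embryos were held with test chemical (0.64% DMSO final) from 6 to 120 hpf at 28C under foil. Deaths at 24 or 120 hpf were recorded as binary calls, analysed for increase over DMSO controls.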

Assay [16] can be described thus: Tanguay_ZF_120hpf_YSE_legacy: (Legacy) Oregon State University Tanguay Lab 120 Hour Post-fertilization zebrafish Assay for Yolk Sac Edema (AID 2283634). Summed up:
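Single dechorionated embryos were held in sealed plates at 28C with test chemical (0.64% DMSO final) from 6 hpf until 120 hpf. Edema of the yolk sac was then recorded as a binary endpoint; non-mortality endpoints were skipped for dead embryos.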

Assay [17] in a line: Tanguay_ZF_120hpf_AXIS_legacy: (Legacy) Oregon State University Tanguay Lab 120 Hour Post-fertilization zebrafish Assay for Body Axis Malformation (AID 2283635). An outline of the steps: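 Each dechorionated embryo was exposed alone from 6 hpf, with DMSO at 0.64% (vol/vol) and trimethyltin chloride 5 uM as positive control. Axis malformation was recorded at 120 hpf unless the embryo had died.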

Assay [18] can be described thus: Tanguay_ZF_120hpf_EYE_legacy: (Legacy) Oregon State University Tanguay Lab 120 Hour Post-fertilization zebrafish Assay for Eye Malformation (AID 2283636).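 Further: binary presence or absence of eye malformation scored by brightfield in 120 hpf larvae.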 Summed up: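 5D wild-type embryos, pronase-dechorionated at 4 hpf; static exposure 6–120 hpf, 28C, dark; DMSO 0.64% final; 5uM trimethyltin chloride positive control. Binary eye-defect scoring at 120 hpf; dead embryos not scored.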

Assay [19] can be described thus: Tanguay_ZF_120hpf_SNOU_legacy: (Legacy) Oregon State University Tanguay Lab 120 Hour Post-fertilization zebrafish Assay for Snout Malformation (AID 2283637). Summed up: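 Binary brightfield scoring of snout malformation at 120 hpf. Dechorionated 5D wild-type embryos, one per well, static exposure from 6 hpf at 28C, sealed and dark; final DMSO 0.64% (vol/vol), DMSO as baseline; 5uM trimethyltin chloride positive control.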

Read-out in assay [20]: UDP glucuronosyltransferase (UGT1A6), UGT1A6 (gene 54578)
Description: LTEA_HepaRG_UGT1A6: Life Technologies and Expression Analysis (LTEA) Assay for UDP glucuronosyltransferase (UGT1A6) using HepaRG (AID 2283539; active means hit-call score of the fitted dose curve at least 0.9, where 1 is the maximum; inactive means score below 0.9). The following applies: mRNA level, 48 h; actives raise or lower the signal. An outline of the steps: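 Measures mRNA change in HepaRG hepatic cells exposed 48 h to chemicals (eight-point, maximum 100 uM, 0.5% DMSO vehicle) in serum-free induction medium. Expression normalized to endogenous controls; DMSO served as negative control and baseline.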

Where “and” joins values, the source holds several entries; their conditions need not be identical. Equal entries are not always repeated. Results filed as inconclusive are left out. The source holds several records for some structures; these can differ, active in one and inactive in another. Calls of active or inactive are those of the source. How the source made its calls, unless noted: active means hit-call score of the fitted dose curve at least 0.9, where 1 is the maximum; inconclusive means response in the unintended direction; inactive means score below 0.9.

Chain of Cellular tumor antigen p53 (Homo sapiens) (P04637 whole entry, looked up): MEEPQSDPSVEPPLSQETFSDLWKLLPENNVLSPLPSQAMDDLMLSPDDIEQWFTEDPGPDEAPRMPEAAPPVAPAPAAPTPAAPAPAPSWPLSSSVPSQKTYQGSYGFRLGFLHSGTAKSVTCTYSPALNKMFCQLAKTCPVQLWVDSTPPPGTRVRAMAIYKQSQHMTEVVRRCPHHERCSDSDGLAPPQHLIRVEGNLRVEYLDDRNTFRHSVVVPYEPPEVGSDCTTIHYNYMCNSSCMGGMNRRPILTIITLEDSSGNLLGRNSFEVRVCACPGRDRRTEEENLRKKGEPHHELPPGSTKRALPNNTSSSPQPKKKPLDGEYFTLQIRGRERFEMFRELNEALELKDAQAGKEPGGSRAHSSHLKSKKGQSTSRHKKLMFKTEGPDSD

In the case of `COc1cc(/C=C/C(=O)CC(=O)/C=C/c2ccc(O)c(OC)c2)ccc1O`, the compound was called inactive in [1], in [2], in [4] and in assay [6]. In addition, the AC50 in [2] is 82.2 µM (active) and 34.1 µM (active); in assay [3], 2.06 µM (active) and 36 µM (active) and 6.79 µM (active); in [4], 57.5 µM (active) and 19.8 µM (active); in assay [5], 13.6 µM (active) and 35.3 µM (active) and 6.9 µM (active); in [6], 88.4 µM (active) and 23 µM (active); in [7], 14 µM (active) and 39.4 µM (active) and 7.67 µM (active). Moreover, the AC50 is 80.7 µM (active) and 22.5 µM (active) in [8]; 14 µM (active) and 36.5 µM (active) and 7.12 µM (active) in [9].
As to `O=C(OCCCCCOC(=O)c1ccccc1)c1ccccc1`, the compound was called inactive in [10], in assay [14], in [1], in assay [4], in assay [5] and in assay [6]. Also, the result in assay [7], in assay [8], in [9], in assay [15], in assay [16] and in assay [17] was inactive. In addition, the compound was classed as inactive in [18] and in assay [19]. The AC50 in assay [11] was 1.31 µM (active); in assay [12] it was 1.07 µM (active); in [13] it was 0.761 µM (active).
For `CC(CO)OC(C)CO` (stereo not drawn) (tested in a mixture with another compound), the call in [10], in assay [11], in [12], in assay [13], in [14] and in assay [1] was inactive. Moreover, the call in [15], in assay [16], in assay [17], in [18] and in [19] was inactive.
For `CCCCCCOCCO`, the outcome in assay [10], in [11], in [12], in [13], in assay [14] and in [2] was inactive. Further, the outcome in assay [5], in assay [7], in assay [8], in [9], in assay [15] and in assay [16] was inactive. For the same compound, the compound was classed as inactive in assay [17], in assay [18] and in assay [19].
In the case of `Cc1oc(-c2ccccc2)nc1CCOc1cccc2c1ccn2CCC(=O)O`, the half-maximal activity concentration (AC50) was 79.1 µM (active) in [10]; 80.1 µM (active) in assay [11]; 90.9 µM (active) in [12]; 81.4 µM (active) in [14]; 68.6 µM (active) in [3]. The call in assay [13], in [2], in assay [4], in [5], in assay [6] and in assay [7] was inactive. In addition, the compound was classed as inactive in assay [8], in assay [9], in assay [15], in assay [16], in assay [17] and in [19].
As for `Cc1ccc(Cl)cc1`, the compound was called inactive in assay [11], in assay [12], in assay [20], in [13], in assay [14] and in assay [1]. Besides, the call in assay [2], in assay [5], in [6], in assay [7], in assay [8] and in [9] was inactive. Also, the outcome in assay [15], in [16], in [17], in assay [18] and in [19] was inactive.
For `CCCCCCC(=O)OCC`, the outcome in assay [10], in assay [11], in [12], in assay [13], in [14] and in assay [1] was inactive. Besides, the result in assay [3], in [5], in [9], in [15], in [17] and in assay [18] was inactive. Further, the compound was classed as inactive in [19].
On to `CCCc1cc(=O)[nH]c(=S)[nH]1`, for which the outcome in [10], in assay [11], in assay [12], in assay [13], in assay [14] and in [2] was inactive. For the same compound, the outcome in assay [4], in assay [5], in assay [6], in assay [7], in assay [8] and in assay [9] was inactive. Moreover, the outcome in assay [16], in [17], in assay [18] and in assay [19] was inactive.
